The results in this text go back to ChEMBL document CHEMBL1961873, “Compounds: GSK PKIS; Assays: Nanosyn kinase panel” (2012).

Assay [1] deals with T1, Tyrosine-protein kinase receptor TYRO3 (Homo sapiens) (UniProt Q06418).
T1 sequence (whole entry): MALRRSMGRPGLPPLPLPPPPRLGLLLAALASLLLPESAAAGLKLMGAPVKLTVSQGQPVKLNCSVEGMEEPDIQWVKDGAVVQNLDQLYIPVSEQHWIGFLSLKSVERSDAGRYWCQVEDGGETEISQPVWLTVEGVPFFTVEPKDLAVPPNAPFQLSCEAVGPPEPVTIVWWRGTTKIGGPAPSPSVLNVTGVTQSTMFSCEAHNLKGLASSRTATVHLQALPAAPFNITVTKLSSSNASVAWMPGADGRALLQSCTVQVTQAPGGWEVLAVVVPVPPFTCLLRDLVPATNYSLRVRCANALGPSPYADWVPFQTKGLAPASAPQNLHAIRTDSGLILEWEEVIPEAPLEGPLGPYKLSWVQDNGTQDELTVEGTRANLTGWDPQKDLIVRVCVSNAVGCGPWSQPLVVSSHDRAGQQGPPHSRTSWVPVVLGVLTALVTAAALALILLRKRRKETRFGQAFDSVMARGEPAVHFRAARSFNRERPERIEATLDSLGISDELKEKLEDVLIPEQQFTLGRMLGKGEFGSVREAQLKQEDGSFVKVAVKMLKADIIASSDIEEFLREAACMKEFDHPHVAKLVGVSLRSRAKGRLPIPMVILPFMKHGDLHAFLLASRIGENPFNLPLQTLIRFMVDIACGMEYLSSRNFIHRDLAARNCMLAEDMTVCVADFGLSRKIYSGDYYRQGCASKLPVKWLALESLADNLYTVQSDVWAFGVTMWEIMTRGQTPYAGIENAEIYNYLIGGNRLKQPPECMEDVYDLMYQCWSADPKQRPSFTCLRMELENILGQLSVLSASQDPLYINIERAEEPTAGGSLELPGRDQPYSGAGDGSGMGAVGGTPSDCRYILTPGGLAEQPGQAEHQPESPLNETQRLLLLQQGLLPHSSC
The following applies: at 1 µM.

The target in assay [2] is Tyrosine-protein kinase Yes (Homo sapiens) (UniProt P07947). To be noted: at 0.1 µM.
Chain of Tyrosine-protein kinase Yes (Homo sapiens) (P07947 2-543 limits assumed): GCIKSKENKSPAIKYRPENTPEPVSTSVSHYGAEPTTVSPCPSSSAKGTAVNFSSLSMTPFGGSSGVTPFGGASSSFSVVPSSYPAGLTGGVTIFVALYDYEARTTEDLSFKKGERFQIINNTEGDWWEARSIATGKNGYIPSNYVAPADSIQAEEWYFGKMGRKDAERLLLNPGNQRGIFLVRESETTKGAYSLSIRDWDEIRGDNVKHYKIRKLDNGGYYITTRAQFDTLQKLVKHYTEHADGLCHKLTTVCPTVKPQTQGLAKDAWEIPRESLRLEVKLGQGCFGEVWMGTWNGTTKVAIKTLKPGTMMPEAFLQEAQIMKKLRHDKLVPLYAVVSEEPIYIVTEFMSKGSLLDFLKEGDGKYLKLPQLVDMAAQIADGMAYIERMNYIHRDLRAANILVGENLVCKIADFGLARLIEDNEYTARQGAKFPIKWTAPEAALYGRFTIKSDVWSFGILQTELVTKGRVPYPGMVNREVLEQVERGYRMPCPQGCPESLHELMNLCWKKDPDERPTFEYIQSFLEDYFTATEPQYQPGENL
Assay [3] shares this target. The following applies: at 1 µM.
The target of assay [4] is T2, Tyrosine-protein kinase ZAP-70 (Homo sapiens) (UniProt P43403).
T2 sequence (whole entry): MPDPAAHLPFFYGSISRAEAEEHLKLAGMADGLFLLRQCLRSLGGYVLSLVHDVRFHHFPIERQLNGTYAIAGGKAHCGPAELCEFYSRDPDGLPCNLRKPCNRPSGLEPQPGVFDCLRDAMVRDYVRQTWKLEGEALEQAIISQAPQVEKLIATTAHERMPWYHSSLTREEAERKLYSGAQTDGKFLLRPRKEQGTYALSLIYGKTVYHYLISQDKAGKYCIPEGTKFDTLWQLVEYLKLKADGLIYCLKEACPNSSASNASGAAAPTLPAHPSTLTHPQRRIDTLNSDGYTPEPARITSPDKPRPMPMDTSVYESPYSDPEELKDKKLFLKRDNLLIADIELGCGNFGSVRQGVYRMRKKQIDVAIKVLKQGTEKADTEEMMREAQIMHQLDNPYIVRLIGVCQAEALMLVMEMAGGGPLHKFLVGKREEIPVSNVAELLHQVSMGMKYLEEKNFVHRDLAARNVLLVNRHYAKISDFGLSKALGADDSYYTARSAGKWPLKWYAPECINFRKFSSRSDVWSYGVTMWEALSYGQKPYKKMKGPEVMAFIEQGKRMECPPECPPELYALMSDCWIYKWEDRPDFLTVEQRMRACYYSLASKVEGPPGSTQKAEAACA
To be noted: at 0.1 µM.

The target in assay [5] is T2, Tyrosine-protein kinase ZAP-70 (Homo sapiens). The following applies: at 1 µM.
Assay [6] concerns the target Serine/threonine-protein kinase B-raf (Homo sapiens) (UniProt P15056). The following applies: at 0.1 µM.
Assay [7] has the same target. To be noted: at 1 µM.
Assay [8] deals with Serine/threonine-protein kinase B-raf (Homo sapiens), P15056 [V600E]. The following applies: at 0.1 µM.
Chain of Serine/threonine-protein kinase B-raf (Homo sapiens), P15056 [V600E] (P15056 whole entry V600E): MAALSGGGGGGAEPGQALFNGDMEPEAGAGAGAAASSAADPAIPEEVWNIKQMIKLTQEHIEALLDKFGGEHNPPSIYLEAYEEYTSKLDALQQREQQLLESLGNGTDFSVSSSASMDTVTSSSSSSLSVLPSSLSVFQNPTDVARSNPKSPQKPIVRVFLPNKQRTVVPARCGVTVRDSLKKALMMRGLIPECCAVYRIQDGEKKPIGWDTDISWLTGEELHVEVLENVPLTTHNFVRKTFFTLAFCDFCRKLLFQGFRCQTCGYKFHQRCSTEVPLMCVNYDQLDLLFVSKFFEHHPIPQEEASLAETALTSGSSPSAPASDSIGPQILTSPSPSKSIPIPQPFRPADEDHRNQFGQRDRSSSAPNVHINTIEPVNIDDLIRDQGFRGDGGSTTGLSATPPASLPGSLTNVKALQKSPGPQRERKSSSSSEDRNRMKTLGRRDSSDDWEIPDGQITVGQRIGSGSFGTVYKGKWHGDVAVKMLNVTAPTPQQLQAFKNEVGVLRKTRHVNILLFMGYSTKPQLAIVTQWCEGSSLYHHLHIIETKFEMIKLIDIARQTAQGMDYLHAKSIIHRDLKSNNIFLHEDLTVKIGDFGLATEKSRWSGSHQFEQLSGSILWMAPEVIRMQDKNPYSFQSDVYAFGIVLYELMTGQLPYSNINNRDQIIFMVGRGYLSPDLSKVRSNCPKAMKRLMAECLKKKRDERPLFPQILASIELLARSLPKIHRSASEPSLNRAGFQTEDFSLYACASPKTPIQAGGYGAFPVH
Assay [9] shares this test system. The following applies: at 1 µM.
Assay [10] addresses RAF proto-oncogene serine/threonine-protein kinase (Homo sapiens) (UniProt P04049). To be noted: at 0.1 µM.
The target is the same in assay [11]. The following applies: at 1 µM.
The target of assay [12] is T3, Interleukin-1 receptor-associated kinase 4 (Homo sapiens) (UniProt Q9NWZ3).
T3 sequence (whole entry): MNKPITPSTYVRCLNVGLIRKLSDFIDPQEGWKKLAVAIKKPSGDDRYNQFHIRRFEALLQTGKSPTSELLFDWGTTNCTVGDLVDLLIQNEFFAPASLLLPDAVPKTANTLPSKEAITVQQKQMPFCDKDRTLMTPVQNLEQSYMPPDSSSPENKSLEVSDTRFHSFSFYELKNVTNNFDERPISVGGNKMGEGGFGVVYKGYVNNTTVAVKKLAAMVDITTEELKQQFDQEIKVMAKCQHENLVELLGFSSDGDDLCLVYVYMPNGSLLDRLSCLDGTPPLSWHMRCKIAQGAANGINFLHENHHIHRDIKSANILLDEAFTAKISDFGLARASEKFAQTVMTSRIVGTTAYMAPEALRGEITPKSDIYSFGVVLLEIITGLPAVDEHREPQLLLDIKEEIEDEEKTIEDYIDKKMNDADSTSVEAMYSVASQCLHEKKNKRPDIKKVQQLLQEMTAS
To be noted: at 0.1 µM.

The target of assay [13] is T3, Interleukin-1 receptor-associated kinase 4 (Homo sapiens). The following applies: at 1 µM.
The target of assay [14] is Leucine-rich repeat serine/threonine-protein kinase 2 (Homo sapiens) (UniProt Q5S007). To be noted: at 0.1 µM.
Chain of Leucine-rich repeat serine/threonine-protein kinase 2 (Homo sapiens) (Q5S007 whole entry): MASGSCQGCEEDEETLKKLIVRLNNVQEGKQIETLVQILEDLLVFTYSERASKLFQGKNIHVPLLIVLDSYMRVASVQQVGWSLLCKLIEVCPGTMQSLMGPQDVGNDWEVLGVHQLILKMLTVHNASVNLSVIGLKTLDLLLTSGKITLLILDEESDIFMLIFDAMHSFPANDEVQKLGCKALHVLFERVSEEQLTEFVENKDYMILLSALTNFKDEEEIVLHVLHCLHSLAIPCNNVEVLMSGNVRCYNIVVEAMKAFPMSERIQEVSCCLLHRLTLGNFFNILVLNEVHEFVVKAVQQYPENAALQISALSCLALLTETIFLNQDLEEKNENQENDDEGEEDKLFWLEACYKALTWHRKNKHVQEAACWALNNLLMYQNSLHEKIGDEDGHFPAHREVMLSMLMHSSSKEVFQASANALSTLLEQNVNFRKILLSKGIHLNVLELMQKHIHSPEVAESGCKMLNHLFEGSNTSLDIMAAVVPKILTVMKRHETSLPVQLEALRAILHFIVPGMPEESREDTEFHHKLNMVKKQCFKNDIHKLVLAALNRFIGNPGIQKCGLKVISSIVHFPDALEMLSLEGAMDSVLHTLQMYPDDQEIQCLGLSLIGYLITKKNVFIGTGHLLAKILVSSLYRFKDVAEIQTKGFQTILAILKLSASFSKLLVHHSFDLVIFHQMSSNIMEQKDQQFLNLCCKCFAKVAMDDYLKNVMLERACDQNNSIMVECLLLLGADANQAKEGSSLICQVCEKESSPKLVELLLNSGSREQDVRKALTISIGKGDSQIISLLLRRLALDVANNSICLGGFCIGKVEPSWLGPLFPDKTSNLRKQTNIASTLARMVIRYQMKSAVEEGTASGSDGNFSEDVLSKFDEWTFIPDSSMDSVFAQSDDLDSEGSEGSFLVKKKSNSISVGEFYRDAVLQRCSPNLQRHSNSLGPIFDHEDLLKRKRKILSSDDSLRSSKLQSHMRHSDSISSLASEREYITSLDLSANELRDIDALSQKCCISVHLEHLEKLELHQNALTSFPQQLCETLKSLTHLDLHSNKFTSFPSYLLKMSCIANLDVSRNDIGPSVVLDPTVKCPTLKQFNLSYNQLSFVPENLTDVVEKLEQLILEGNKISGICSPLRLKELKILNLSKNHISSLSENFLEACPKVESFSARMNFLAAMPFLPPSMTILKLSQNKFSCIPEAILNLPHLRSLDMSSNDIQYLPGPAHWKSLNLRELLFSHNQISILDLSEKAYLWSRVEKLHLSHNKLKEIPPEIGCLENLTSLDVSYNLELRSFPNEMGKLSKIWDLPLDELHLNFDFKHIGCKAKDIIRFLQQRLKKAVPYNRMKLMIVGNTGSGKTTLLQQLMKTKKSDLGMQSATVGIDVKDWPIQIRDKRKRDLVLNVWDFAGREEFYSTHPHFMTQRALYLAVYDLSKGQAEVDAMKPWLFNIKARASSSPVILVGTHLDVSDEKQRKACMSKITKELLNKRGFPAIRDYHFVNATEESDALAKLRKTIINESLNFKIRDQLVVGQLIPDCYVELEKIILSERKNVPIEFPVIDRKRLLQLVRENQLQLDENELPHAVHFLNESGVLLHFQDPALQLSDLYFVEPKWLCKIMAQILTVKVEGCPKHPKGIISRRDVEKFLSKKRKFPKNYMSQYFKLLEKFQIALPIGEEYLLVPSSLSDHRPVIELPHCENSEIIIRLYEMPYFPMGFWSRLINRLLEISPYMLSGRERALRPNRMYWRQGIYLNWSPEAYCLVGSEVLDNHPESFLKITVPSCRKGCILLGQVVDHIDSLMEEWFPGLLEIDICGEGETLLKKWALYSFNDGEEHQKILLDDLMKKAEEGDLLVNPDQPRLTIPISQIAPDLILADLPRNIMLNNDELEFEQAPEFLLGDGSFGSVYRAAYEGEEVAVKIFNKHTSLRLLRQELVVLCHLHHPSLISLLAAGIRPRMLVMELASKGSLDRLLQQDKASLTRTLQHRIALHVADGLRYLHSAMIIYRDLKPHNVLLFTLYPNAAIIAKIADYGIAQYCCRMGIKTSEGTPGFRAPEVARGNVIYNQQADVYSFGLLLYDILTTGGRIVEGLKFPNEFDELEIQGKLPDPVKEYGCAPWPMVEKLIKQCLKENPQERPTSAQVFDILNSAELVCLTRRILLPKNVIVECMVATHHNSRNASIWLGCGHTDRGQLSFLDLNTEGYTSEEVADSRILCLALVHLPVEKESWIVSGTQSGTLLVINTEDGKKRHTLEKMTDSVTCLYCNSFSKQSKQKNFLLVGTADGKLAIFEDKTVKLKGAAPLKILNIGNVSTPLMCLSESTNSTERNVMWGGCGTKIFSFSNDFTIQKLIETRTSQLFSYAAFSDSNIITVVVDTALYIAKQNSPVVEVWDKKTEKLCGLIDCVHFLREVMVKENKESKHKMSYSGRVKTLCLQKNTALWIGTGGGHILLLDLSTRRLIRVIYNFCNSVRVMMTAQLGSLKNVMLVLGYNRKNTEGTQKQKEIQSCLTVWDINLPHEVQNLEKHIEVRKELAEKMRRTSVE
For assay [15] the target is unchanged. To be noted: at 1 µM.
The subject of assay [16] is Leucine-rich repeat serine/threonine-protein kinase 2 (Homo sapiens), Q5S007 [G2019S]. The following applies: at 0.1 µM.
The test system is the same in assay [17]. The following applies: at 1 µM.

Chain of RAF proto-oncogene serine/threonine-protein kinase (Homo sapiens) (P04049 whole entry): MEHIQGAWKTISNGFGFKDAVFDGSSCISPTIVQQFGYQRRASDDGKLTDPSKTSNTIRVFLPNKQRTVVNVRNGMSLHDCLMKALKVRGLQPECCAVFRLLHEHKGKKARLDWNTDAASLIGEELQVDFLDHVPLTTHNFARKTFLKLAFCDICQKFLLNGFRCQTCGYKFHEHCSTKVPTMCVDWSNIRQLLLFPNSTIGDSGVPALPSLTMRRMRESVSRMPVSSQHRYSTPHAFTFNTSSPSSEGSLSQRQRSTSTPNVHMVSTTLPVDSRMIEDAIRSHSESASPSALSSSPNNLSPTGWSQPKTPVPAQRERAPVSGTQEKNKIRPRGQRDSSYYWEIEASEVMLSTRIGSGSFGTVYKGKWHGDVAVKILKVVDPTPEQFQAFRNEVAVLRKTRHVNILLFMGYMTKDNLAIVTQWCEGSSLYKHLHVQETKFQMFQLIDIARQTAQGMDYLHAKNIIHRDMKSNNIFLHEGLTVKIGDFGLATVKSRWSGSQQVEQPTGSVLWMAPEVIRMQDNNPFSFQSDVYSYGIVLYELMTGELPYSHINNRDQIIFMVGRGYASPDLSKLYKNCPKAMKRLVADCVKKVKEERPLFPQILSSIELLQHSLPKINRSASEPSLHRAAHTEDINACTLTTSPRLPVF
Chain of Serine/threonine-protein kinase B-raf (Homo sapiens) (P15056 whole entry): as the sequence (P15056 whole entry V600E) above, with E600V counted along it
Chain of Leucine-rich repeat serine/threonine-protein kinase 2 (Homo sapiens), Q5S007 [G2019S] (Q5S007 whole entry G2019S): as the sequence (Q5S007 whole entry) above, with G2019S counted along it

Regarding `COc1cc2ncn(-c3cc(OCc4cccs4)c(C(N)=O)s3)c2cc1OC`, the inhibition was 8.04% in assay [1]; 4.84% in [2]; 21.2% in assay [3]; -0.46% in [4]; 3.04% in assay [5]; 1.7% in assay [6]. Further, the inhibition was 0.38% in assay [7]; 2.45% in [8]; 0.77% in [9]; 1.73% in assay [10]; 6.17% in assay [11]; -3.1% in assay [12]. The inhibition came to 1.66% in assay [13]; 2.29% in assay [14]; 9.04% in [15]; 15.9% in assay [16]; 54% in assay [17].

Consider `Fc1ccc(-c2ncn(C3CCNCC3)c2-c2ccnc(Oc3ccc(F)c(F)c3)n2)cc1`, for which the inhibition is 1.35% in [1]; 2.3% in assay [2]; 0.42% in assay [3]; -5.04% in [4]; -3.78% in [5]; 6.07% in assay [6]. Moreover, the inhibition in [7] is 6.2%; in assay [8], 4.48%; in assay [9], 4.06%; in assay [10] it was -1.78%; in assay [11] it was -0.68%; in assay [12] it was 1.33%. For the same compound, the inhibition was 1.17% in [13]; -3.16% in [14]; -4.05% in assay [15]; 0.63% in assay [16]; 2.39% in [17].

As for `Fc1ccc(-c2c(-c3ccncc3)nc3n2CCS3)cc1`, the inhibition was 1.69% in assay [1]; 2.78% in assay [2]; 5.33% in assay [3]; 0.51% in [4]; -2.36% in assay [5]; 4.16% in assay [6]. Moreover, the inhibition in assay [7] is 4.3%; in [8] it was 3.07%; in assay [9], 4.28%; in [10], 2.08%; in assay [11], -2.98%; in assay [12], 1.96%. The inhibition in [13] is 1.7%; in assay [14], -3.32%; in [15], -2.49%; in [16] it was -1.05%; in assay [17] it was 0.48%.

In the case of `COc1ccc(C2=C(N3CCc4ccccc43)C(=O)NC2=O)cc1`, the inhibition in [1] was 3.41%; in assay [2] it was 4.87%; in assay [3], 5.12%; in assay [4], 3.72%; in assay [5], -0.45%; in assay [6] it was 5.73%. Moreover, the inhibition was 7.39% in assay [7]; 6.3% in [8]; 4.71% in [9]; -3.24% in assay [10]; -3.87% in assay [11]; 5.89% in assay [12]. For the same compound, the inhibition in assay [13] amounted to 2.48%; in assay [14], 3.04%; in [15], 10.9%; in assay [16], 4.7%; in assay [17], 13.9%.

For the compound `Cc1ccc(C(=O)NC(C)C)cc1-c1ccc(C(=O)NCC2CC2)cc1`, the inhibition is -0.5% in assay [1]; -0.21% in [2]; -0.56% in assay [3]; -5.65% in assay [4]; -1.41% in [5]; -3.13% in [6]. The inhibition in [7] was -5.03%; in assay [8], -4.24%; in [9] it was -2.75%; in [10], -1.46%; in assay [11] it was -1.23%; in assay [12], -1.36%. Besides, the inhibition was -0.58% in [13]; -0.57% in [14]; -1.69% in assay [15]; 0.59% in assay [16]; 2.07% in assay [17].

Consider `COC(=O)Nc1nc2ccc(Sc3ccc(NC(=O)Nc4cc(C(F)(F)F)ccc4F)cc3)cc2[nH]1`, for which the inhibition was 21.9% in [1]; -0.49% in [2]; 5.58% in [3]; 3.14% in assay [4]; -0.65% in assay [5]; 1.01% in assay [6]. The inhibition is 14.8% in assay [7]; -0.53% in [8]; 17.5% in [9]; -1.08% in assay [10]; 50% in assay [11]; -0.12% in assay [12]. Also, the inhibition in assay [13] was found to be 0.72%; in [14], 0.83%; in assay [15], 9.98%; in assay [16], 0.3%; in assay [17], 4.85%.
